Measured values: the supplement of paper PMC10412459

Tested on: K562 SF3B1 K700E vs K562 SF3B1 WT
Assay: surviving fraction ratio K562 SF3B1 K700E / K562 SF3B1 WT (each relative to DMSO); higher = less selective killing of SF3B1 K700E cells
Details: 5 days
Method in brief: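 In 384-well plates holding 250 cells per well, isogenic K562 cells bearing an engineered mutant allele and matched wild-type cells received compounds from an in-house 80-compound library 24 h after seeding. Doses were 0.5, 1, 5, 10, 50, 100, 500 and 1,000 nM, with 5 d of continuous culture. Surviving fractions were taken from CellTiter-Glo readings and normalised to DMSO. The value reported is the mutant-over-wild-type ratio of these fractions.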

Compound | surviving fraction ratio K562 SF3B1 K700E / K562 SF3B1 WT (0.5nM) | surviving fraction ratio K562 SF3B1 K700E / K562 SF3B1 WT (1nM) | surviving fraction ratio K562 SF3B1 K700E / K562 SF3B1 WT (5nM) | surviving fraction ratio K562 SF3B1 K700E / K562 SF3B1 WT (10nM) | surviving fraction ratio K562 SF3B1 K700E / K562 SF3B1 WT (50nM) | surviving fraction ratio K562 SF3B1 K700E / K562 SF3B1 WT (100nM) | surviving fraction ratio K562 SF3B1 K700E / K562 SF3B1 WT (500nM) | surviving fraction ratio K562 SF3B1 K700E / K562 SF3B1 WT (1000nM)
CC[C@@H]1C(=O)N(C)c2cnc(Nc3ccc(C(=O)NC4CCN(C)CC4)cc3OC)nc2N1C1CCCC1 | 0.867 | 0.956 | 0.455 | 2.45 | 2.89 | 2.99 | 2.76 | 2.22
O=C(O)C1(C(=O)O)CCC1.[NH2-].[NH2-].[Pt+2] [carboplatin] | 0.765 | 0.799 | 0.905 | 0.829 | 0.917 | 0.764 | 0.917 | 0.762
COc1cc2c(cc1O)CC[C@@H]1[C@@H]2CC[C@]2(C)[C@@H](O)CC[C@@H]12 [2-methoxyestradiol] | 0.765 | 0.733 | 0.666 | 0.851 | 0.706 | 0.595 | 0.626 | 1.48
CS(=O)(=O)c1ccc(C(=O)Nc2ccc(Cl)c(-c3ccccn3)c2)c(Cl)c1 | 1.07 | 0.954 | 0.96 | 0.872 | 1 | 0.969 | 1.01 | 1.07
Cn1nnc2c(C(N)=O)ncn2c1=O [temozolomide] | 0.816 | 0.823 | 0.844 | 0.765 | 0.88 | 0.843 | 0.714 | 0.794
CCCCCCCCCCCCCCCC(=O)Nc1ccn([C@@H]2O[C@H](CO)[C@@H](O)[C@@H]2C#N)c(=O)n1 [Sapacitabine] | 0.952 |  | 0.99 |  | 0.729 |  | 1.27 | 
Oc1ccc(/C=C/c2cc(O)cc(O)c2)cc1 [resveratrol] | 0.896 | 0.898 | 0.856 | 0.905 | 1 | 1.24 | 0.916 | 1.28
O=C(c1cc(Cc2n[nH]c(=O)c3ccccc23)ccc1F)N1CCN(C(=O)C2CC2)CC1 [olaparib] | 0.978 | 0.979 | 0.926 | 0.839 | 0.947 | 1.02 | 1.1 | 0.871
COc1cc2ncnc(Nc3ccc(F)c(Cl)c3)c2cc1OCCCN1CCOCC1 [gefitinib] | 0.645 | 0.787 | 0.848 | 0.768 | 0.792 | 0.802 | 0.781 | 0.907
CN(Cc1cnc2nc(N)nc(N)c2n1)c1ccc(C(=O)N[C@@H](CCC(=O)O)C(=O)O)cc1 [methotrexate] | 0.824 | 0.836 | 0.971 | 2.8 | 3.75 | 4.08 | 3.5 | 3.58
Cc1cn(-c2cc(NC(=O)c3ccc(C)c(Nc4nccc(-c5cccnc5)n4)c3)cc(C(F)(F)F)c2)cn1 [nilotinib] | 0.834 | 0.742 | 0.537 | 0.816 | 1.47 | 1.48 | 1.53 | 1.51
CC(=O)c1c(C)c2cnc(Nc3ccc(N4CCNCC4)cn3)nc2n(C2CCCC2)c1=O | 0.861 | 0.89 | 0.743 | 0.796 | 0.826 | 0.882 | 0.849 | 0.864
COCC[n+]1c2c(n(Cc3cnccn3)c1C)C(=O)c1ccccc1C2=O | 0.819 | 0.805 | 1.33 | 1.8 | 1.14 | 0.899 | 0.84 | 0.809
COc1cc2c(Oc3ccc(NC(=O)C4(C(=O)Nc5ccc(F)cc5)CC4)cc3F)ccnc2cc1OCCCN1CCOCC1 [Foretinib] | 0.742 | 0.75 | 0.797 | 0.729 | 0.775 | 0.561 | 1.02 | 0.913
COc1cc2ncnc(Nc3ccc(F)c(Cl)c3)c2cc1NC(=O)/C=C/CN1CCCCC1 | 0.911 | 0.948 | 0.89 | 0.805 | 0.886 | 0.945 | 0.756 | 0.642
C[C@@H](Oc1cc(-c2cnn(C3CCNCC3)c2)cnc1N)c1c(Cl)ccc(F)c1Cl | 0.965 | 1.06 | 0.847 | 0.861 | 0.652 | 0.542 | 1.17 | 1.06
C[C@@H]1CN(CC(=O)Nc2ccc3c(c2)Cc2cccc(-c4cc(=O)cc(N5CCOCC5)o4)c2S3)C[C@H](C)O1 | 0.976 | 1.04 | 0.887 | 0.896 | 1.08 | 0.96 | 0.878 | 0.865
Cc1ccc(-c2cc(C(F)(F)F)nn2-c2ccc(S(N)(=O)=O)cc2)cc1 [celecoxib] | 0.751 | 0.819 | 0.804 | 0.813 | 0.673 | 0.736 | 0.79 | 0.698
C[C@H](CN(C)C)Oc1nc(Nc2cc3cccc(Cl)c3cn2)cnc1C#N | 0.863 | 0.781 | 0.786 | 0.781 | 0.826 | 0.784 | 0.497 | 0.442
Cc1ccc(NC(=O)c2ccc(CN3CCN(C)CC3)cc2)cc1Nc1nccc(-c2cccnc2)n1 [imatinibmesylate] | 0.696 | 0.74 | 0.733 | 0.692 | 0.55 | 0.617 | 1.5 | 1.1
